Laboratory results: publication PMC7862700, “An all-to-all approach to the identification of sequence-specific readers for epigenetic DNA modifications on cytosine”

How the values were obtained:
Test in all cases: DAPPL (digital affinity profiling via proximity ligation, sequencing); 10 mM Tris-HCl pH 7.5, 50 mM NaCl, 1 mM DTT, 4% glycerol, room temperature, 30 min; GST-TFs on glutathione beads, 16-mer random dsDNA library, 0.1% formaldehyde crosslink after washing; high values mean tight binding
FLI1 = biological target: T1, FLI1 (Homo sapiens, UniProt Q01543 1-452); conditions: protein: recombinant; tags: N-terminal GST; dsDNA, one strand shown
T1 sequence: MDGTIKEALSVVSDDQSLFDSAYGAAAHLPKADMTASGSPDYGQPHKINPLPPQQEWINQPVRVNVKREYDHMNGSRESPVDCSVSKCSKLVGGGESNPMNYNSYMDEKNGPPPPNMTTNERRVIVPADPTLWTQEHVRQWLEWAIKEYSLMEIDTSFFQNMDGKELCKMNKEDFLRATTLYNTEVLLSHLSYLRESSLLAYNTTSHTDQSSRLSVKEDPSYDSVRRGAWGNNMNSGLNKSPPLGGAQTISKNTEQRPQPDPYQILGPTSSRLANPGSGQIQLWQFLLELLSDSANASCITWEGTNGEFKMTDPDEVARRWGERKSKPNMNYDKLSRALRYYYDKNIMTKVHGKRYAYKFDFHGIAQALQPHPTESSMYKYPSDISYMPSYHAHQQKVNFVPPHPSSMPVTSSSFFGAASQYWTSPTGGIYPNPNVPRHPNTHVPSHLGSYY
Outline: (§1)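 GST fusions of human transcription factors were expressed in yeast and captured with glutathione beads. Once given DNA barcodes and pooled alongside a tag-only sample, they were incubated for 30 min at room temperature with 200 nmole of a random double-stranded 16-mer DNA library in Tris/NaCl/DTT/glycerol buffer, then washed, crosslinked (0.1% formaldehyde), proximity-ligated, PCR-amplified and sequenced on an Illumina NextSeq500. The binding signal of each hexamer is its read frequency for a factor divided by its frequency for the tag-only sample.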

ELK1 = biological target: T2, ELK1 (Homo sapiens, UniProt P19419 1-428); conditions: protein: recombinant; tags: N-terminal GST; dsDNA, one strand shown
T2 sequence: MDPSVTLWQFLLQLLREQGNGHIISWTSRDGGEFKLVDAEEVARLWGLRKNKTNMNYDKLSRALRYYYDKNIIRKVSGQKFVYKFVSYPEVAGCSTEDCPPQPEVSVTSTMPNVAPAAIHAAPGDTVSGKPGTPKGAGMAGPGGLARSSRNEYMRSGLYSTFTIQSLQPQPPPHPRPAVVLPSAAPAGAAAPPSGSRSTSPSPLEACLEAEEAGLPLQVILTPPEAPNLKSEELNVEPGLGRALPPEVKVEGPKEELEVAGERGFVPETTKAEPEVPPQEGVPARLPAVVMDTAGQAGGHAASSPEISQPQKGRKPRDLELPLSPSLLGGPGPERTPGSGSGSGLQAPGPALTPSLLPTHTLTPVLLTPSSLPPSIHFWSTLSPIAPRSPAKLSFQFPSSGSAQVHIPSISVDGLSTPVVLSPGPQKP
Outline: as §1

GABPA = biological target: T3, GABPA (Homo sapiens, UniProt Q06546 1-454); conditions: protein: recombinant; tags: N-terminal GST; dsDNA, one strand shown
T3 sequence: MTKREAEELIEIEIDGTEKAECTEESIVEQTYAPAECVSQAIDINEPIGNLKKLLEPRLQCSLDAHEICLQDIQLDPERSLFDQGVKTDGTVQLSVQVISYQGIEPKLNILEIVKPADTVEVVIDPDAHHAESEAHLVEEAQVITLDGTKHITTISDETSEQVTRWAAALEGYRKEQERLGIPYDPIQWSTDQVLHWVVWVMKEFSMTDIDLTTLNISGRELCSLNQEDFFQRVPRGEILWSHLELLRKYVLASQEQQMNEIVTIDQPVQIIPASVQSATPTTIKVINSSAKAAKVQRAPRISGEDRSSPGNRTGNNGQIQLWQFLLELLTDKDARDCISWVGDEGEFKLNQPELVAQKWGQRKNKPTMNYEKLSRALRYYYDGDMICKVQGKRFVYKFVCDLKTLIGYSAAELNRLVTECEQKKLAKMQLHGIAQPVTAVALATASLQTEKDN
Outline: as §1

ERG = biological target: T4, ERG (Homo sapiens, UniProt P11308 1-479); conditions: protein: recombinant; tags: N-terminal GST; dsDNA, one strand shown
T4 sequence: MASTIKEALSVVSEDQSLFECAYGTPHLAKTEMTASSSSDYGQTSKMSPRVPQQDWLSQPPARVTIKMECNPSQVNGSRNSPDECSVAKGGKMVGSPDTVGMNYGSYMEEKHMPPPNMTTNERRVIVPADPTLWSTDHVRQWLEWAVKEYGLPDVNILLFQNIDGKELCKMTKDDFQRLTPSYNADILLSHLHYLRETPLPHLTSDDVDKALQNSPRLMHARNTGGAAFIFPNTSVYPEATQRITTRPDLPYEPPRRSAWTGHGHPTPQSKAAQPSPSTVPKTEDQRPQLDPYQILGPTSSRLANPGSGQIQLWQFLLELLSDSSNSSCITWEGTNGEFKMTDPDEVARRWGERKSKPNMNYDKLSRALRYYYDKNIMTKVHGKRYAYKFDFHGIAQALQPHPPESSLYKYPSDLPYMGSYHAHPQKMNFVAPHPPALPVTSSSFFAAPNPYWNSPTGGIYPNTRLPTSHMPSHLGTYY
Outline: as §1

ELF1 = ELF1 (Homo sapiens, UniProt P32519 1-619); conditions: protein: recombinant; tags: N-terminal GST; dsDNA, one strand shown
Outline: as §1

EHF = biological target: T5, EHF (Homo sapiens, UniProt Q9NZC4 1-300); conditions: protein: recombinant; tags: N-terminal GST; dsDNA, one strand shown
T5 sequence: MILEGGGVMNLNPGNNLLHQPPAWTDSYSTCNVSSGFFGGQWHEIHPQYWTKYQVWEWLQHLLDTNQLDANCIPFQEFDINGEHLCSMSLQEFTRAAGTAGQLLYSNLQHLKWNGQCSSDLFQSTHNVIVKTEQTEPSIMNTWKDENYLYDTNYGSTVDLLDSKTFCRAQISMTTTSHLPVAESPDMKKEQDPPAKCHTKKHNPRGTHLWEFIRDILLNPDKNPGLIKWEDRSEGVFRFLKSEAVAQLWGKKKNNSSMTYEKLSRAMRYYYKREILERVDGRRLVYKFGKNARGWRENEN
Outline: as §1

SPI1 = SPI1 (Homo sapiens, UniProt P17947 1-270); conditions: protein: recombinant; tags: N-terminal GST; dsDNA, one strand shown
Outline: as §1

SPIB = SPIB (Homo sapiens, UniProt Q01892 1-262); conditions: protein: recombinant; tags: N-terminal GST; dsDNA, one strand shown
Outline: as §1

ELK3 = biological target: T6, ELK3 (Homo sapiens, UniProt P41970 1-407); conditions: protein: recombinant; tags: N-terminal GST; dsDNA, one strand shown
T6 sequence: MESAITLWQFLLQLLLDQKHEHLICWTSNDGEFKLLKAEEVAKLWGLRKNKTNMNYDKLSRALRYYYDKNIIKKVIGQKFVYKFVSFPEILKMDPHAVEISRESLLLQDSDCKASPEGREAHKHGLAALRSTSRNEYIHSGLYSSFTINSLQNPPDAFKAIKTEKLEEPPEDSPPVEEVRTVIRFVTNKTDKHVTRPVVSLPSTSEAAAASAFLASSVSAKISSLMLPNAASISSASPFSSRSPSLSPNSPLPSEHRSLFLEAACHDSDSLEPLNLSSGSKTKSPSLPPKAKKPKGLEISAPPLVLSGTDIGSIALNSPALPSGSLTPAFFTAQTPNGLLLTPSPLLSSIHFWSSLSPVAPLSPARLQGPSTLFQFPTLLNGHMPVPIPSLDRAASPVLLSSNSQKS
Outline: as §1

FEV = biological target: T7, FEV (Homo sapiens, UniProt Q99581 1-238); conditions: protein: recombinant; tags: N-terminal GST; dsDNA, one strand shown
T7 sequence: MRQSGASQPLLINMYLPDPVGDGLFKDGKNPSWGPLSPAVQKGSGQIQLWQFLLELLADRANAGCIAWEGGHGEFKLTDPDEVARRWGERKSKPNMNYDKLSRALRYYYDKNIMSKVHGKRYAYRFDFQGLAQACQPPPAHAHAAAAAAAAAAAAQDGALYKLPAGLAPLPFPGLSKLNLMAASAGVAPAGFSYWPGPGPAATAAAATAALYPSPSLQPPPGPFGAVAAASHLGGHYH
Outline: as §1

ETV5 = ETV5 (Homo sapiens, UniProt P41161 1-510); conditions: protein: recombinant; tags: N-terminal GST; dsDNA, one strand shown
Outline: as §1

HSF1 = HSF1 (Homo sapiens, UniProt Q00613 1-529); conditions: protein: recombinant; tags: N-terminal GST; chain copies: 3; dsDNA, one strand shown
Outline: as §1

SPIC = biological target: T8, SPIC (Homo sapiens, UniProt Q8N5J4 1-248); conditions: protein: recombinant; tags: N-terminal GST; dsDNA, one strand shown
T8 sequence: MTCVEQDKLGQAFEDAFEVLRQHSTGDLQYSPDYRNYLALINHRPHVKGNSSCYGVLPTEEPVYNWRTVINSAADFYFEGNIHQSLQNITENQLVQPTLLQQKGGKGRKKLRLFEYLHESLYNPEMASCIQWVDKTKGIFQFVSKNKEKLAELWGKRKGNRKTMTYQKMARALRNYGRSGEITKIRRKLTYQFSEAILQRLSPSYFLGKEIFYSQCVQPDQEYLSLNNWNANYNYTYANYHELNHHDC
Outline: as §1

ELF4 = ELF4 (Homo sapiens, UniProt Q99607 1-663); conditions: protein: recombinant; tags: N-terminal GST; dsDNA, one strand shown
Outline: as §1

ELK4 = biological target: T9, ELK4 (Homo sapiens, UniProt P28324-2 1-405); conditions: protein: recombinant; tags: N-terminal GST; dsDNA, one strand shown
T9 sequence: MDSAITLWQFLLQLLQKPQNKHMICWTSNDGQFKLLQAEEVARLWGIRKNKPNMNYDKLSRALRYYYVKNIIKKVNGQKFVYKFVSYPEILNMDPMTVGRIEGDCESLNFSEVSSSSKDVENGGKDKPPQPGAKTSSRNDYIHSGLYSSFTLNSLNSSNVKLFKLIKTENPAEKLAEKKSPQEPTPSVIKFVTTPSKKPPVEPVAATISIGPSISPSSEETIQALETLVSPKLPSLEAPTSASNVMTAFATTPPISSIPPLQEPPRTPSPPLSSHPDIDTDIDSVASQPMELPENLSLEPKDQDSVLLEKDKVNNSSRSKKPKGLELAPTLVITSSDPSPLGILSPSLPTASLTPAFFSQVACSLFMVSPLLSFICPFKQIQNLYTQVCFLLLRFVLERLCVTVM
Outline: as §1

ETV2 = biological target: T10, ETV2 (Homo sapiens, UniProt O00321 1-342); conditions: protein: recombinant; tags: N-terminal GST; dsDNA, one strand shown
T10 sequence: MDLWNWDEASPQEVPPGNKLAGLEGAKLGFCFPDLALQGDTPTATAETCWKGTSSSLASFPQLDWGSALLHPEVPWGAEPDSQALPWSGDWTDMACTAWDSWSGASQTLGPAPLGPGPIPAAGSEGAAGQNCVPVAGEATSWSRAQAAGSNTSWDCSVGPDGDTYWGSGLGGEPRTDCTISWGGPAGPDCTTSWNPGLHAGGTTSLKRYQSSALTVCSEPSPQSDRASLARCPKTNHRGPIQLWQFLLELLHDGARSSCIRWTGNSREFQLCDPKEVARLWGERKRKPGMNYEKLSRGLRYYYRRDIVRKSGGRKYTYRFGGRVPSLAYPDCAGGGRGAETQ
Outline: as §1

ELF3 = biological target: T11, ELF3 (Homo sapiens, UniProt P78545 1-371); conditions: protein: recombinant; tags: N-terminal GST; dsDNA, one strand shown
T11 sequence: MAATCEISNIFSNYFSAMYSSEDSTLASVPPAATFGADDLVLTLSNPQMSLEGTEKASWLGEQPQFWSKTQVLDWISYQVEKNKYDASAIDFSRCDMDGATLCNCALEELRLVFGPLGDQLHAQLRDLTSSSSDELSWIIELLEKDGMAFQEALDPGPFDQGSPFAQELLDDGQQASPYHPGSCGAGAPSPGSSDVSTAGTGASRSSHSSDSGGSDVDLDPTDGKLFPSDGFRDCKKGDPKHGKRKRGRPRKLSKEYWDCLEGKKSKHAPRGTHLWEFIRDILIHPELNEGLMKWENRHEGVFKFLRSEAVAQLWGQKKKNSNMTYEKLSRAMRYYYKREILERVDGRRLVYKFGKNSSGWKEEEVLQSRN
Outline: as §1

CRX = CRX (Homo sapiens, UniProt O43186 1-299); conditions: protein: recombinant; tags: N-terminal GST; dsDNA, one strand shown
Outline: as §1

ETV1 = ETV1 (Homo sapiens, UniProt P50549 1-477); conditions: protein: recombinant; tags: N-terminal GST; dsDNA, one strand shown
Outline: as §1

ETV1, sequence (P50549 whole entry): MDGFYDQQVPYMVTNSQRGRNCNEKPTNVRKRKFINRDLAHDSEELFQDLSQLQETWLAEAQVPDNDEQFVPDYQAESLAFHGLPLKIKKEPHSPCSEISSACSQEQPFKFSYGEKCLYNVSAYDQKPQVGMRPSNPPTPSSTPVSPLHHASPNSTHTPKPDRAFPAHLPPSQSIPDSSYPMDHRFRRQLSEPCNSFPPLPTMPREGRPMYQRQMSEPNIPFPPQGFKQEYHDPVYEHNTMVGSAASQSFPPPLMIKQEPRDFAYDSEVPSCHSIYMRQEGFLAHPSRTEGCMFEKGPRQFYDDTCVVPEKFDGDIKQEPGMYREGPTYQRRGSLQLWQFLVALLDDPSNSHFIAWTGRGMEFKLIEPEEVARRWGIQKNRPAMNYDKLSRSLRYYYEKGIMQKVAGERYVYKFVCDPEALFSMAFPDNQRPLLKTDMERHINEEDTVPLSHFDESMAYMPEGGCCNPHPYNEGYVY
HSF1, sequence (Q00613 whole entry): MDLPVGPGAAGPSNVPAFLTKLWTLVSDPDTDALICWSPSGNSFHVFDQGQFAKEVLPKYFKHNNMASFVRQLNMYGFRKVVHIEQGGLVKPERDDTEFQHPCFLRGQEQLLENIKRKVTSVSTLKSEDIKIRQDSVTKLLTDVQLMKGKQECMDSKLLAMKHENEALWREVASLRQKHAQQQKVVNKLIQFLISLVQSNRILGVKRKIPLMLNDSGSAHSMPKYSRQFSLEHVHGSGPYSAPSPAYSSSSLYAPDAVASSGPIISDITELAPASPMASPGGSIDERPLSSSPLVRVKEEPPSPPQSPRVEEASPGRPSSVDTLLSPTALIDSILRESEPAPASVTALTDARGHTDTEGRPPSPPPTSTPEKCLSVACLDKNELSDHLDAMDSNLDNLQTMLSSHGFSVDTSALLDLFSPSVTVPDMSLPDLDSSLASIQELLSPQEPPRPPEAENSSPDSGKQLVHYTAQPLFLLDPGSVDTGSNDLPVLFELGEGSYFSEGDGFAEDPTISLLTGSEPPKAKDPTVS
SPIB, sequence (Q01892 whole entry): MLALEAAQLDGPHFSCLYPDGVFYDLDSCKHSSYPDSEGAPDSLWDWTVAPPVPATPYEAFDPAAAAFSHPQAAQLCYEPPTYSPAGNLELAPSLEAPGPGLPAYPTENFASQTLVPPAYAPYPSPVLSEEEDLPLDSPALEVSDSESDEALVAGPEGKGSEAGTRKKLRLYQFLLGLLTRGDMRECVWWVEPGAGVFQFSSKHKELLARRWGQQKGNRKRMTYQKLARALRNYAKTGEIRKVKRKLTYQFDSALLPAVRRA
CRX, sequence (O43186 whole entry): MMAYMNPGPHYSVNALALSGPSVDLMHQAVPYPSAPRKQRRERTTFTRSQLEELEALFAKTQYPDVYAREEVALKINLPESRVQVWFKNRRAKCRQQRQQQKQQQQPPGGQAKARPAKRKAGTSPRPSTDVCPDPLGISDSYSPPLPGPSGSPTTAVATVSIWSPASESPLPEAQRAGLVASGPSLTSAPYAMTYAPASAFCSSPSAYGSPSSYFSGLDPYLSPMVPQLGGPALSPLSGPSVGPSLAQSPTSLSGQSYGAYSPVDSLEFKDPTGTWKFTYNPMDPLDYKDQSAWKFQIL
ELF4, sequence (Q99607 whole entry): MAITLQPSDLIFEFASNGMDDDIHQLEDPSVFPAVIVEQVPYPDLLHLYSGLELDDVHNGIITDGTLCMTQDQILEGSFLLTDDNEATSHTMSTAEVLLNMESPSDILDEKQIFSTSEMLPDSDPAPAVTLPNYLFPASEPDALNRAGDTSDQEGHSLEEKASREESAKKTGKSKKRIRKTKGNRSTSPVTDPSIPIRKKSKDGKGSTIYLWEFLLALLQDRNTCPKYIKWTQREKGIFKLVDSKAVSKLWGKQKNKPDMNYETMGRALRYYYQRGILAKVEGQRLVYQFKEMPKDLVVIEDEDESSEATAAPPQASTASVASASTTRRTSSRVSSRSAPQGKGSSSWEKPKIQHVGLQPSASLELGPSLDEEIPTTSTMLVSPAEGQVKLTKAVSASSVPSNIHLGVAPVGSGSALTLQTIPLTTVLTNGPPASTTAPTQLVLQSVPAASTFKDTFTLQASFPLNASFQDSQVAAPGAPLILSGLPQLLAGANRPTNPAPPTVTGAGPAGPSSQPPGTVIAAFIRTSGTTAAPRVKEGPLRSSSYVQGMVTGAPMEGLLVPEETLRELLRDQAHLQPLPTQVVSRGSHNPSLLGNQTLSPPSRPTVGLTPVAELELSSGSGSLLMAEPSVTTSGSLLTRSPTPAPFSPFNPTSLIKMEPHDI
ELF1, sequence (P32519 whole entry): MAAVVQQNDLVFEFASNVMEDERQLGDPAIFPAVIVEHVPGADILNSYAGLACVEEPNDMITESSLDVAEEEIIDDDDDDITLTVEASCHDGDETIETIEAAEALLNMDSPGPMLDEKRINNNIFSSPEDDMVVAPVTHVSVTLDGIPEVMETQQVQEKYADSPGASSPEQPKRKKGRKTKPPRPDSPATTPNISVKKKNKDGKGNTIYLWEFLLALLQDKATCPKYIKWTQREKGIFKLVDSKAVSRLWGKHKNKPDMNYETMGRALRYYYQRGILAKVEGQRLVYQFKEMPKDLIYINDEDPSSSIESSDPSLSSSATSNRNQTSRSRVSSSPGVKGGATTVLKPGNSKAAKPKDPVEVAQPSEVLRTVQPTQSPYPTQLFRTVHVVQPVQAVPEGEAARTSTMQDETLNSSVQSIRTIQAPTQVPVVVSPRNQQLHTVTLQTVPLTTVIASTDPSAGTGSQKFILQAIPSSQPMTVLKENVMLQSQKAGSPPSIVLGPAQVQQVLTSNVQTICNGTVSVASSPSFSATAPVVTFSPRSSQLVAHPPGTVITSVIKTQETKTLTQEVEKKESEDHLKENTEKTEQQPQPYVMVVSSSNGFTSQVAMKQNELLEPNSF
ETV5, sequence (P41161 whole entry): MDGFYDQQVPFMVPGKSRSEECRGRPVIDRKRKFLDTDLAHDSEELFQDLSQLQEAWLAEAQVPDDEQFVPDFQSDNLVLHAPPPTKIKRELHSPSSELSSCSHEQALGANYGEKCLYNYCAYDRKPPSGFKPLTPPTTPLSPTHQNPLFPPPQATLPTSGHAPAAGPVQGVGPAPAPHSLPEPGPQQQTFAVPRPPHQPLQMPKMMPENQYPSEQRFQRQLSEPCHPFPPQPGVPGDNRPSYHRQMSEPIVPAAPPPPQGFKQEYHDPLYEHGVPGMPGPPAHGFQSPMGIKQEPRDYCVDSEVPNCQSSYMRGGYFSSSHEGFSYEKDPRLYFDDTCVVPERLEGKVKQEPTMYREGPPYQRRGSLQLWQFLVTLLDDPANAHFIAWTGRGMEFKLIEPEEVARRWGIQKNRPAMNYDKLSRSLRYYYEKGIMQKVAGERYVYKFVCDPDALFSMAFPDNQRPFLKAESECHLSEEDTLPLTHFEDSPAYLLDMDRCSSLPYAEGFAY

In the case of CAATTA, the binding signal (FLI1) was 1.05 fold enrichment (6-mer frequency, TF over GST control), the binding signal (ELK1) was 1.11 fold enrichment (6-mer frequency, TF over GST control) and the binding signal (GABPA) was 1.1 fold enrichment (6-mer frequency, TF over GST control). For the same sequence, the binding signal (ERG) was 1.05 fold enrichment (6-mer frequency, TF over GST control), the binding signal (ELF1) was 1.1 fold enrichment (6-mer frequency, TF over GST control) and the binding signal (EHF) was 1.07 fold enrichment (6-mer frequency, TF over GST control). The binding signal (SPI1) was 1.15 fold enrichment (6-mer frequency, TF over GST control), the binding signal (SPIB) was 1.16 fold enrichment (6-mer frequency, TF over GST control) and the binding signal (ELK3) was 1.05 fold enrichment (6-mer frequency, TF over GST control). The binding signal (FEV) was 1.08 fold enrichment (6-mer frequency, TF over GST control), the binding signal (ETV5) was 1.16 fold enrichment (6-mer frequency, TF over GST control) and the binding signal (HSF1) was 1.12 fold enrichment (6-mer frequency, TF over GST control). For the same sequence, the binding signal (SPIC) was 1.05 fold enrichment (6-mer frequency, TF over GST control), the binding signal (ELF4) was 1.14 fold enrichment (6-mer frequency, TF over GST control) and the binding signal (ELK4) was 1.05 fold enrichment (6-mer frequency, TF over GST control). The binding signal (ETV2) was 1.03 fold enrichment (6-mer frequency, TF over GST control), the binding signal (ELF3) was 1.22 fold enrichment (6-mer frequency, TF over GST control) and the binding signal (CRX) was 1.25 fold enrichment (6-mer frequency, TF over GST control). The binding signal (ETV1) was 1.09 fold enrichment (6-mer frequency, TF over GST control).
